Assay results: PubChem BioAssay (NCATS)
Inconclusive results are not listed. Active and inactive are the calls of the source. Calls follow the shape of the dose curve; as a rule, active = well fitted activation curve with a large enough effect; inconclusive = small, poorly fitted or top-dose-only effect; inactive = flat fitted curve, though single readings scatter.

Assay: Cellular Toxicity (caspase-3) Hek293 (AID 664);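 also: cells exposed to compound for 16 h at 37 °C before readout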
Conditions: HEK293 caspase-3 activation, DMSO = 0%, 100 µM tamoxifen = 100%; at 92.2 µM (top of the series)
Source text: NIH Chemical Genomics Center [NCGC]
NIH Molecular Libraries Screening Centers Network [MLSCN]
National Institutes of Environmental Health Sciences [NIEHS]
National Toxicology Program [NTP]
We have developed a 1536-well cell-based assay for quantitative high throughput screening (qHTS) against a number of cell lines to determine in vitro caspase 3/7 of small molecules. This particular assay uses the Hek 293 cell line which is derived from human embryonic kidney cells.
NCGC Assay Protocol Summary:
The Caspase-Glo 3/7 assay (Promega) is a homogeneous method to measure caspase-3 and caspase-7 activities in cultured cells. The quantitation of caspase 3/7 activity is based on the cleavage of a peptide-aminoluciferin substrate. After caspase cleaves the substrate the free aminoluciferin is liberated and serves as the substrate of luciferase, which generates the light. The luminescent signal is proportional to amount of caspase 3/7 activity present.
Using the Caspase-Glo 3/7 assay, the amount of caspase 3/7 activity was measured in the Hek 293 cell line with complete culture medium following compound treatment for 16 hours. The assay was performed in opaque white 1536-well plates. In the screen, tamoxifen and doxorubicin were used as positive controls. Library compounds were measured for their ability to cause the activation of caspase 3/7 in the cell line, as reflected by an increase in luminescence signal, in a concentration-dependent manner. Data were normalized to the controls for basal activity (DMSO only) and 100% stimulation (100 uM tamoxifen). AC50 values were determined from concentration-response data modeled with the standard Hill equation.
qHTS protocol for caspase 3/7 assay in Hek 293 cells
[Step] [Parameter] [Value] [Description]
2. Time; 5 hr; 37 °C incubation
4. Controls; 23 nL; Tamoxifen 0.23 uM to 100 uM & Doxorubicin 7.0 pM to 100 uM
5. Time; 16 hr; 37 °C incubation
6. Reagent; 5 uL; Caspase-Glo 3/7 reagent
7. Time; 20 min; Room Temperature
8. Detection; Luminescence; Viewlux plate reader
Keywords: caspase 3/7, apoptosis, Hek 293 cell line, luminescence, NTPHTS, NTPHTS_NCGC, NIEHS, EPA, DSSTox, MLSMR, MLSCN, NIH Roadmap, qHTS, NCGC

Structure (SMILES) | caspase-3 activation
CC(C)C(C)C | -1.39% (inactive)
ClCCl | 1.14% (inactive)
CC(C)Cc1nccs1 | 2.01% (inactive)
FC(F)(F)c1ccccc1Cl | -1.13% (inactive)
COc1ccc(N=[N+]([O-])c2ccc(OC)cc2)cc1 | -8.4% (inactive)
O=C(O)c1ccc(Cl)c(Cl)c1 | 0.484% (inactive)
COC(=O)CC#N | 0.82% (inactive)
Nc1cc(Cl)c([N+](=O)[O-])cc1O | 5.51% (inactive)
CC(=O)CC(C)C | -0.532% (inactive)
c1ccc(Nc2ccccc2)cc1 | -0.415% (inactive)
O=[N+]([O-])c1ccc2nc[nH]c2c1 | 0.287% (inactive)
NC(=O)c1cccc([N+](=O)[O-])c1 | 2% (inactive)
Cc1cccc(C)c1O | -3.44% (inactive)
Cc1ccccc1C(N)=O | 3.64% (inactive)
Cc1ccccc1C=O | 1.08% (inactive)
CC(C)CCOC(=O)/C=C/c1ccccc1 | 1.37% (inactive)
CCOCC(=O)O | 1% (inactive)
Cc1ccc(C#N)cc1 | 0.103% (inactive)
CCCCCCCCC/C=C/CC1CC(=O)OC1=O (stereo not given) | 5.74% (inactive)
CC(N)CN (stereo not given) | 3.47% (inactive)

Structure (SMILES) | caspase-3 activation
N#Cc1ccccc1 | 1.36% (inactive)
C=CCOC(=O)CCCCCCCC | 1.74% (inactive)
CCCCC(CC)COCC1CO1 (stereo not given) | -2.33% (inactive)
Cc1ccc2c(c1[N+](=O)[O-])C(=O)c1ccccc1C2=O | -1.55% (inactive)
Cc1ccc(C)cc1 | -2.53% (inactive)
O=c1[nH][nH]c(=O)c2cc([N+](=O)[O-])ccc12 | 4.2% (inactive)
Nc1ccc([N+](=O)[O-])c(N)c1 | -0.316% (inactive)
CC(C)(O)CCC(C)(C)O | 5.12% (inactive)
O=P(O)(OCc1ccccc1)OCc1ccccc1 | -1.18% (inactive)
C/C=C1\CC2C=CC1C2 (stereo not given) | -0.412% (inactive)
CC/C=C1/OC(=O)c2ccccc21 | 1.13% (inactive)
C[C@@H]1O[C@@H](O[C@@H]2[C@@H](O)[C@H](OCCc3ccc(O)c(O)c3)O[C@H](CO[C@@H]3O[C@H](CO)[C@@H](O)[C@H](O)[C@H]3O)[C@H]2OC(=O)/C=C/c2ccc(O)c(O)c2)[C@H](O)[C@H](O)[C@H]1O | -1.55% (inactive)
CCCCCCCCCCCCC1CO1 (stereo not given) | 1.51% (inactive)
O=C(O)c1ccc(CO)o1 | -0.635% (inactive)
CC(CCl)OC(C)CCl (stereo not given) | 1.69% (inactive)
O=C1C=CCCC1 | 3.14% (inactive)
COC(=O)CCCC(=O)OC | -0.162% (inactive)
CC(=O)OC(C)=O | -0.384% (inactive)
Cc1ccc(C(C)(C)C)cc1 | -1.91% (inactive)
CC(=O)c1ccccc1[N+](=O)[O-] | 1.17% (inactive)
